These results are taken from PubChem BioAssay (EPA / NIEHS).

Assay [1] can be described thus: ATG_CRE_CIS: Attagene CIS-FACTORIAL HepG2 Assay for human cAMP Responsive Element (CRE) binding protein 3 (AID 2282926). Particulars: HepG2 CRE cis-reporter, Attagene multiplexed mRNA; actives raise or lower the signal. Summed up: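 Human liver HepG2, transient MRTU transfection, 24 h compound exposure. Total RNA → oligo(dT) RT → PCR → 6-FAM primer extension → HpaI cut → CE. Activity called both directions vs DMSO.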

For assay [2], the target named is CCAAT/enhancer-binding protein beta (Homo sapiens) (UniProt P17676). Briefly: ATG_C_EBP_CIS: Attagene CIS-FACTORIAL HepG2 Assay for human CCAAT/Enhancer Binding Protein (C/EBP) beta (AID 2282927). Conditions: HepG2 Attagene cis-factorial transcription factor reporter; actives raise or lower the signal. In outline:
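Transiently transfected HepG2 (MRTU library, endogenous TF-driven promoters); 24 h dosing; total RNA → oligo(dT) RT → PCR → 6-FAM primer extension → HpaI digest → CE; fit bidirectionally vs DMSO.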

Assay [3] is described as follows: ATG_CMV_CIS: Attagene CIS-FACTORIAL HepG2 Assay for human CMV (Internal Marker) (AID 2282928).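 Note: endpoint acts as a background internal control marker rather than a target.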 Conditions: HepG2 CMV promoter reporter, transcription factor profiling; actives raise or lower the signal. In outline:
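CMV internal-marker background readout in transiently transfected HepG2 cells bearing cis-regulated reporter units. Reporter mRNA is measured 24 h after dosing by RT-PCR and capillary electrophoresis, with bidirectional fitting against DMSO.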

The nature of assay [4]: ATG_DR4_LXR_CIS: Attagene CIS-FACTORIAL HepG2 Assay for human Liver X Receptor (LXR), DR4 submotif (AID 2282929). Conditions: HepG2 Attagene DR4 cis-reporter, mRNA transcription; actives raise or lower the signal. Summed up:
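HepG2 cells transiently transfected with cis-promoter-driven multiplexed reporter units (DR4 element) were dosed for 24 h. Reporter mRNA was quantified by RT-PCR, fluorescent primer extension, HpaI digestion and capillary electrophoresis; bidirectional fitting versus DMSO baseline.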

Assay [5] in a line: ATG_AP_1_CIS: Attagene CIS-FACTORIAL HepG2 Assay for human Activator Protein 1 (AP-1) (AID 2282931). Conditions: HepG2 Attagene cis-factorial AP-1 reporter mRNA; actives raise or lower the signal. Summed up:
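HepG2 cells transiently transfected with cis-element-driven multiplex reporter units; 24 h compound exposure. Reporter mRNA quantified by RT-PCR, FAM-labelled fragments resolved by capillary electrophoresis; bidirectional fit versus DMSO baseline.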

Assay [6] is described as follows: ATG_AP_2_CIS: Attagene CIS-FACTORIAL HepG2 Assay for human Activator Protein 2 (AP-2) (AID 2282932). Conditions: HepG2 AP-2 cis-reporter, Attagene transcription factor profiling; actives raise or lower the signal. Summed up:
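Multiplexed mRNA reporter assay in HepG2: cis-regulated units report endogenous factor activity after 24 h treatment. Fluorescence from capillary electrophoresis of RT-PCR products gives the signal, with DMSO as baseline.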

Assay [7] is described as follows: ATG_BRE_CIS: Attagene CIS-FACTORIAL HepG2 Assay for human Bone Morphogenetic Protein (BMP) Response Element (BRE) (AID 2282933). Conditions: HepG2 BMP response element reporter, Attagene transcription factor profiling; actives raise or lower the signal. In outline:
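After a 24 h chemical treatment, transiently transfected HepG2 cells were lysed for RNA; reporter transcripts were quantified by fluorescent RT-PCR and capillary electrophoresis, normalised to DMSO.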

The target of assay [8] is Transcription factor E2F1 (Homo sapiens) (UniProt Q01094). Description: ATG_E2F_CIS: Attagene CIS-FACTORIAL HepG2 Assay for human E2F Transcription Factor 1 (AID 2282935). Particulars: HepG2 Attagene cis-reporter, E2F reporter RNA transcripts; actives raise or lower the signal. In outline: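 Measures reporter transcript levels via RT-PCR with capillary electrophoresis detection in HepG2 cells harboring cis-regulated reporter units; 24 h post-dose; bidirectional curve fitting with DMSO as baseline.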

A short description of assay [9]: ATG_E_Box_CIS: Attagene CIS-FACTORIAL HepG2 Assay for human Enhancer Box (E-box) (AID 2282936). Conditions: HepG2 E-box cis-reporter transcription, actives raise or lower the signal. Summed up: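 First, HepG2 cells receive multiple cis-regulated reporter constructs by transient transfection. Next, chemicals are applied for 24 h. Finally, reporter mRNA is quantified via RT-PCR and capillary electrophoresis, with DMSO as baseline.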

Assay [10] in a line: ATG_M_61_CIS: Attagene CIS-FACTORIAL HepG2 Assay for M61 Transcription Factor (Internal Marker) (AID 2282937). Conditions: HepG2 Attagene CIS-FACTORIAL M61 internal marker reporter; actives raise or lower the signal. Summed up:
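HepG2 cells transiently transfected with cis-element-driven multiple reporter transcription units, dosed for 24 h. Reporter mRNA measured by RT-PCR, 6-FAM primer-extension labelling, HpaI digestion and capillary electrophoresis; bidirectional fit versus DMSO baseline.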

A short description of assay [11]: ATG_EGR_CIS: Attagene CIS-FACTORIAL HepG2 Assay for human Early Growth Response 1 (EGR1) (AID 2282938). Conditions: HepG2 Attagene CIS-FACTORIAL EGR reporter mRNA; actives raise or lower the signal. Summed up:
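HepG2 cells transiently transfected with cis-promoter-driven multiplexed reporter transcription units; reporter mRNA measured 24 h after compound dosing by RT-PCR, 6-FAM primer extension, HpaI digestion and capillary electrophoresis. Bidirectional fit versus DMSO baseline.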

Assay [12] in a line: ATG_Ets_CIS: Attagene CIS-FACTORIAL HepG2 Assay for human Erythroblast Transformation Specific (ETS) (AID 2282941). Conditions: HepG2 ETS cis-reporter transcription, actives raise or lower the signal. Summed up:
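HepG2 cells transfected with multiple cis-regulated reporter units measuring endogenous ETS-driven transcription, 24 h after dosing. Reporter mRNA quantified by RT-PCR with capillary electrophoresis; bidirectional fit relative to DMSO.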

Assay [13] in a line: ATG_FoxO_CIS: Attagene CIS-FACTORIAL HepG2 Assay for human Forkhead box O (FoxO) (AID 2282943). Conditions: HepG2 Attagene cis-reporter, FoxO element, mRNA; actives raise or lower the signal. In outline:
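Read-out: fluorescence of 6-FAM-labelled reporter cDNA fragments resolved by capillary electrophoresis. Transiently transfected HepG2 cells were dosed for 24 h; activity fitted in both directions relative to DMSO controls.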

Assay [14] in a line: ATG_GATA_CIS: Attagene CIS-FACTORIAL HepG2 Assay for human GATA Binding Protein (AID 2282944). Particulars: HepG2 GATA cis-element reporter, Attagene multiplex mRNA; actives raise or lower the signal. In outline:
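Measures endogenous transcription factor-driven reporter mRNA in HepG2 cells transiently carrying cis-regulated constructs. 24 h dosing; RNA via oligo(dT) reverse transcription, PCR, HpaI digestion, capillary electrophoresis; fitted relative to DMSO.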

The nature of assay [15]: ATG_GLI_CIS: Attagene CIS-FACTORIAL HepG2 Assay for human Zinc Finger Protein GLI1 (AID 2282945). Particulars: HepG2, Attagene cis-factorial reporter mRNA, GLI element; actives raise or lower the signal. Summed up: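 Transiently transfected HepG2 cells report endogenous transcription factor activity via cis-element-driven reporter units. After 24 h compound exposure, reporter mRNA was measured by RT-PCR with capillary electrophoresis; bidirectional fitting against DMSO baseline.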

A short description of assay [16]: ATG_ISRE_CIS: Attagene CIS-FACTORIAL HepG2 Assay for human Interferon Regulatory Factor 1 (IRF1) binding to an Interferon-Stimulated Response Element (ISRE) (AID 2282948). Particulars: HepG2 ISRE cis-reporter (Attagene), mRNA transcription readout; actives raise or lower the signal. In outline: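 Transiently transfected HepG2 cells carrying cis-element reporter units, dosed 24 hours. Reporter mRNA quantified by RT-PCR, fluorescent primer extension, HpaI digestion and capillary electrophoresis. Bidirectional fitting relative to DMSO.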

The nature of assay [17]: ATG_M_32_CIS: Attagene CIS-FACTORIAL HepG2 Assay for M32 Transcription Factor (Internal Marker) (AID 2282949).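 Note: background control marker of the multiplexed CIS panel rather than a real target.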 Conditions: HepG2 Attagene cis-factorial M32 reporter, mRNA; actives raise or lower the signal. Summed up:
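Following 24 h chemical exposure of HepG2 cells transiently expressing cis-promoter reporter constructs, reporter transcript levels were determined by RT-PCR with fluorescent labelling and capillary electrophoresis, then fitted bidirectionally against DMSO.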

Assay [18] can be described thus: ATG_M_06_CIS: Attagene CIS-FACTORIAL HepG2 Assay for M06 Transcription Factor (Internal Marker) (AID 2282950). Conditions: HepG2 Attagene CIS-FACTORIAL M06 internal marker reporter; actives raise or lower the signal. In outline: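 One of many multiplexed endpoints: HepG2 reporter mRNA after 24 h dosing, detected by RT-PCR and capillary electrophoresis fluorescence; gain or loss of signal analysed against DMSO.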

Assay [19] has as its target Paired box protein Pax-6 (Homo sapiens) (UniProt P26367). Briefly: ATG_Pax6_CIS: Attagene CIS-FACTORIAL HepG2 Assay for human Paired Box 6 (PAX6) (AID 2282956). Conditions: HepG2 CIS-FACTORIAL PAX6 reporter transcription, RNA readout; actives raise or lower the signal. In outline:
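HepG2 cells transiently transfected with cis-promoter-driven multiplexed reporter units sensing endogenous transcription factor activity; 24 h chemical exposure. Reporter mRNA quantified by RT-PCR, 6-FAM labelling, HpaI digestion and capillary electrophoresis; bidirectional fit versus DMSO baseline.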

Assay [20] in a line: ATG_PXRE_CIS: Attagene CIS-FACTORIAL HepG2 Assay for human Pregnane X Receptor Element (PXRE) (AID 2282957). Particulars: HepG2 Attagene CIS-FACTORIAL PXRE reporter, mRNA; actives raise or lower the signal. In outline:
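Transfect HepG2 with MRTUs (cis promoter elements); dose chemical, incubate 24 h; isolate RNA, RT with oligo(dT), PCR, 6-FAM label, HpaI cut, CE. Gain/loss fit vs DMSO.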

Activity calls are given as the source filed them. Rule for the calls: active = hit-call score of the fitted dose curve at least 0.9, where 1 is the maximum; inactive = score below 0.9.

Chain of Paired box protein Pax-6 (Homo sapiens) (P26367 whole entry, looked up): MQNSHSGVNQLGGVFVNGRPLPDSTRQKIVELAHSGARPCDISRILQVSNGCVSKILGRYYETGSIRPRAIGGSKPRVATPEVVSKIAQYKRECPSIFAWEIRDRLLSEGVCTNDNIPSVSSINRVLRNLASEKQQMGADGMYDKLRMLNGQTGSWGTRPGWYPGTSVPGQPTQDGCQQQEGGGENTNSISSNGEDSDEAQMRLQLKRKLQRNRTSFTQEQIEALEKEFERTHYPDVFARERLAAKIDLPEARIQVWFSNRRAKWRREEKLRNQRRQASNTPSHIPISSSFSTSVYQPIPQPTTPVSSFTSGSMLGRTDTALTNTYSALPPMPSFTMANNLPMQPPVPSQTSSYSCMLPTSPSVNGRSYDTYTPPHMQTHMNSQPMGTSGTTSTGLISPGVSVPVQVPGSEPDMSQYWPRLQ
Chain of CCAAT/enhancer-binding protein beta (Homo sapiens) (P17676 whole entry, looked up): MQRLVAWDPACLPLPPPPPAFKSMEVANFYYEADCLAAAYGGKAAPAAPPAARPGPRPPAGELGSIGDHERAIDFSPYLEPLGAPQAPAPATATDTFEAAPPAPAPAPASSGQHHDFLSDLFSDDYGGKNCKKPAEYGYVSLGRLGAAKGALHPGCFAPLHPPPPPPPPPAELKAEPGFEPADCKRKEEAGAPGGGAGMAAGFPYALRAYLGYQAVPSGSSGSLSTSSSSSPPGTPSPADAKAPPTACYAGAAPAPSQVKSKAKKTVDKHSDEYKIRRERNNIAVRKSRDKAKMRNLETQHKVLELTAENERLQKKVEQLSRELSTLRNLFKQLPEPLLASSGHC
Chain of Transcription factor E2F1 (Homo sapiens) (Q01094 whole entry, looked up): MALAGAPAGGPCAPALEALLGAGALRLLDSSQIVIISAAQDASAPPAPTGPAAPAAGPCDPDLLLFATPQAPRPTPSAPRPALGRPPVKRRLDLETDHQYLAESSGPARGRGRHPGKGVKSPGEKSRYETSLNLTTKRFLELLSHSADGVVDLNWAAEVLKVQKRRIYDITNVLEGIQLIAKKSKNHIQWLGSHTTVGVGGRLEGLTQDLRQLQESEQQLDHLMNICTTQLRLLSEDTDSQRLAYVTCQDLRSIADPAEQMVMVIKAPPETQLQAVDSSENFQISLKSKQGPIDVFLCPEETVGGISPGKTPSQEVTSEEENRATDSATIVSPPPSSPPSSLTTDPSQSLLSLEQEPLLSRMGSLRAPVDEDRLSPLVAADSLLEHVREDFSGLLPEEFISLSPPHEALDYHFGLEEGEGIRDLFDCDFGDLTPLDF

Usually AC50 stands for the concentration at which the activity in the assay is half-maximal. With `CO[Si](CCCNCCN)(OC)OC`, the compound was classed as inactive in assay [1], in [2], in [3], in assay [4], in assay [5] and in [6]. Moreover, the compound was classed as inactive in [7], in assay [8], in assay [9], in assay [10], in assay [11] and in assay [12]. Also, the call in [13], in assay [14], in assay [15], in [16], in assay [17] and in assay [18] was inactive. In assay [19], the call was inactive. In assay [20], the AC50 is 37.3 µM (active).

Regarding `CC(C)=CCOC(=O)c1ccccc1`, the compound was called inactive in assay [1], in [2], in [3], in [4], in [5] and in [6]. Also, the compound was classed as inactive in assay [7], in assay [8], in assay [9], in assay [10], in [11] and in assay [12]. Also, the call in assay [13], in [14], in [15], in assay [16], in assay [17] and in assay [18] was inactive. For the same compound, the result in [19] and in assay [20] was inactive.

As to `O=C(O)c1ccccc1C(=O)O`, the result in assay [1], in assay [2], in assay [3], in assay [4], in assay [5] and in assay [6] was inactive. Also, the outcome in assay [7], in [8], in assay [9], in assay [10], in assay [11] and in assay [12] was inactive. Also, the compound was classed as inactive in assay [13], in assay [14], in [15], in assay [16], in assay [17] and in assay [18]. Further, the outcome in assay [19] was inactive. Besides, the half-maximal activity concentration (AC50) in assay [20] was 28.3 µM (active).

As to `O=C1CCCCCCCCCCCCCC1`, the compound was called inactive in assay [1], in assay [2], in [3], in assay [6], in assay [7] and in [8]. Moreover, the result in assay [9], in assay [10], in assay [11], in assay [12], in [13] and in assay [14] was inactive. The result in assay [15], in assay [16], in assay [17], in assay [18] and in assay [19] was inactive. The concentration at half-maximal activity (AC50) in assay [4] was 49.4 µM (active); in [5], 44.6 µM (active); in assay [20], 9.14 µM (active).

For `CC(C)CC(=O)CC(C)CC(C)C` (stereo not given), the result in [1], in [2], in [3], in [4], in assay [5] and in [6] was inactive. Besides, the call in [7], in assay [8], in assay [9], in assay [10], in assay [11] and in [12] was inactive. The compound was called inactive in [13], in [14], in assay [15], in assay [16], in assay [17] and in assay [18]. For the same compound, the compound was called inactive in [19]. Moreover, the AC50 in assay [20] is 29.3 µM (active).

As to `c1cc(N(CC2CO2)CC2CO2)ccc1Cc1ccc(N(CC2CO2)CC2CO2)cc1` (stereo not given), the compound was called inactive in assay [1], in assay [7], in assay [8], in assay [10], in assay [12] and in [13]. Besides, the result in assay [14], in [17], in [18] and in assay [20] was inactive. The AC50 in assay [2] was 99.5 µM (active); in assay [3], 26.6 µM (active); in assay [4], 27.3 µM (active); in assay [5], 54.4 µM (active); in assay [6], 26.3 µM (active); in assay [9], 34.3 µM (active). Also, the AC50 in [11] was 18.4 µM (active); in assay [15], 26.4 µM (active); in assay [16] it was 21.7 µM (active); in assay [19], 9.31 µM (active).

On to `O=C(OCc1ccccc1)c1ccccc1`, for which the compound was classed as inactive in assay [1], in assay [2], in assay [3], in assay [4], in assay [5] and in assay [6]. Besides, the compound was called inactive in assay [7], in [8], in assay [9], in assay [10], in assay [11] and in assay [12]. Moreover, the call in assay [13], in assay [14], in assay [15], in assay [16], in [17] and in [18] was inactive. In [19], the compound was classed as inactive. Further, in assay [20], the concentration at half-maximal activity (AC50) is 26.4 µM (active).
